High-throughput results as filed in PubChem BioAssay.
RORgamma inh – qHTS for inhibitors of ROR gamma transcriptional activity | Nuclear receptor ROR-gamma (Mus musculus), P51450 | Drosophila S2 Gal4-RORgamma UAS-luciferase reporter, 20 h | Potency, µM (series often up to 53.6 µM), inactives show at the highest dose activity change, negative = inhibition, usual class: inhibitors | 5.4% of 310,000 active; further: on the % scale 0 is the no-effect control and ±100 the full control effect; nearly all actives have a fitted effect of over 60% in size
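In this cell-based reporter format, copper sulfate (700 uM final) drives Gal4–ROR gamma fusion expression from a metallothionein promoter in Drosophila Schneider cells; compounds preincubated 1 hr, reporter read after 20 hr at ambient temperature.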
SW480 rereplic – A quantitative high throughput screen for small molecules that induce DNA re-replication in SW480 colon adenocarcinoma cells. SW480 DNA re-replication, Hoechst DNA content imaging, 48 h. Potency, µM (doses to about 46.1 µM), without a hit: top-dose re-replication activation, actives largely listed as activators. 1.8% of 340,000 active; further: % of control where 0% means no effect; nearly all actives have a fitted effect of over 55% in size
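Hoechst fluorescence of nuclei (405 nm excitation, 500-530 nm emission) measured by plate-scanning imager after 48 hr compound exposure at 37 C; re-replication scored as increased number of nuclei with elevated intensity.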
ELG1 repair inh – qHTS screen for small molecules that inhibit ELG1-dependent DNA repair in human embryonic kidney (HEK293T) cells expressing luciferase-tagged ELG1; Potency, µM (series often up to 46.1 µM), inactives show top-dose activity change, negative = inhibition, hits mostly inhibitors; 2.3% of 330,000 active; HEK293T ELG1-luciferase reporter, luminescence, 16 h; DNA damage induced by 5-fluorouridine; AID 504467, 2011; further: on the % scale 0 is the no-effect control and ±100 the full control effect; nearly all actives have a fitted effect of over 55% in size
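Step one: seed 2,000 cells per well. Step two: pin-transfer compound or DMSO alongside 5-fluorouridine. Step three: incubate 16 hr, 37 °C, 5% CO2. Step four: add ONE-Glo, wait 30 min, read luminescence.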
MCF10A rereplic – A quantitative high throughput screen for small molecules that induce DNA re-replication in MCF 10a normal breast cells; Potency, µM (series often up to 46.1 µM), without a hit: top-dose activity, positive = re-replication, hits mostly activators; 2.9% of 350,000 active; MCF 10A DNA re-replication, Hoechst nuclear intensity, 48 h; AID 624296, 2012; further: % of control where 0% means no effect; nearly all actives have a fitted effect of over 50% in size
VP16 counter – VP16 counterscreen qHTS for inhibitors of ROR gamma transcriptional activity. AID 2546, 2010. 3.5% of 310,000 active. Drosophila S2 Gal4-VP16 UAS-luciferase, luminescence, 20 h. Potency, µM (top dose mostly 53.6 µM), without a hit: at the top dose activity, negative = inhibition, hits mostly inhibitors;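 further: Gal4-VP16 expression switched on by copper sulfate through the metallothionein promoter; on the % scale 0 is the no-effect control and ±100 the full control effect; nearly all actives have a fitted effect of over 50% in size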
ELG1 FLuc counter – qHTS screen for small molecules that inhibit ELG1-dependent DNA repair: Hit Confirmation in Cell-Based Luciferin Assay. shares compounds with ELG1 repair inh. cell-free firefly luciferase luminescence counter-screen, ViewLux. Potency, µM (highest dose often 46.1 µM), inactives show at the top dose activity change, negative = inhibition, actives largely listed as inhibitors. 3% of 350 active. AID 624247, 2012; further: on the % scale 0 is the no-effect control and ±100 the full control effect
ELG1-Luc inh – HTS assay for small molecules that inhibit ELG1-dependent DNA repair in human embryonic kidney (HEK293T) cells expressing luciferase-tagged ELG1: Hit Confirmation; HEK293T ELG1-luciferase levels, luminescence; cells co-treated with 5-fluorouridine; 68% of 670 active; Potency, µM (series often up to 46.1 µM), inactives show at the highest dose activity change, negative = inhibition, actives largely listed as inhibitors; AID 624248, 2012; shares compounds with ELG1 repair inh; further: on the % scale 0 is the no-effect control and ±100 the full control effect; nearly all actives have a fitted effect of over 55% in size
ELG1-Luc MMS – confirmation of human ELG1 repair inhibitors, MMS stimulated | shares compounds with ELG1 repair inh | HEK293T luciferase-tagged ELG1 level, MMS stimulated | Potency, µM (series often up to 46.1 µM), without a hit: at the top dose activity change, negative = inhibition, usual class: inhibitors | 53% of 670 active; further: on the % scale 0 is the no-effect control and ±100 the full control effect; nearly all actives have a fitted effect of over 60% in size
ELG1 5FU viab – qHTS screen for small molecules that inhibit ELG1-dependent DNA repair: Hit Confirmation with 5FU Viability | cell viability with 5-FU, ELG1-dependent repair | 670 tested, under 10 active | shares compounds with ELG1 repair inh | Potency, µM (top dose mostly 46.1 µM), for the others: top-dose activity change, negative = viability loss, hits mostly cytotoxic;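 further: ELG1-luc HEK293T cells cotreated with 5-fluorouridine at 10 µM final; viability measured 16 h after compound addition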
ELG1 MMS viab – qHTS screen for small molecules that inhibit ELG1-dependent DNA repair: Hit Confirmation with MMS Viability; shares compounds with ELG1 repair inh; Cell viability with MMS, ELG1-dependent DNA repair; Potency, µM (titrated, usually from 46.1 µM), inactives show top-dose activity change, negative = viability loss, hits mostly cytotoxic; 33% of 670 active;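 further: ELG1-luc HEK293T cells co-treated with 10 µM MMS; viability read 16 h after compound addition; on the % scale 0 is the no-effect control and ±100 the full control effect; nearly all actives have a fitted effect of over 60% in size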
ELG1 unstim viab – qHTS screen for small molecules that inhibit ELG1-dependent DNA repair: Hit Confirmation with Unstimulated Viability Assay; shares compounds with ELG1 repair inh; cell viability counter-screen, unstimulated, luminescence; Potency, µM (titrated, usually from 45.9 µM), inactives show top-dose activity change, negative = loss of viability, hits mostly cytotoxic; 8% of 900 active;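 further: compound exposure lasted 16 hours before reading; on the % scale 0 is the no-effect control and ±100 the full control effect; nearly all actives have a fitted effect of over 55% in size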
FLuc enzyme – qHTS screen for small molecules that inhibit ELG1-dependent DNA repair: Hit Confirmation in Biochemical Luciferin Assay; purified firefly luciferase, luminescence counter-screen; shares compounds with ELG1 repair inh; Potency, µM (highest dose often 57.5 µM), for the others: at the highest dose activity, negative = inhibition, usual class: inhibitors; 10% of 350 active; further: on the % scale 0 is the no-effect control and ±100 the full control effect
Active calls of the source: *; [ ] = dose if it differs, or a comment. Sampled rows, rich in hits. Any-hit rate of the full collection: about 10%. The call rests on the fitted dose curve; in most records, active means well fitted curve in the direction sought with a large enough effect; inconclusive means small, poorly fitted or top-dose-only effect, or another doubt; inactive means no such curve, though single readings can be large; an effect the other way counts as inactive or inconclusive. Potency means the concentration at half of the fitted maximal effect.

How did Cc1ccc(-c2csc3ncnc(N4CCN(C(=O)c5ccccc5)CC4)c23)cc1 do in these assays?
RORgamma inh: -33.2%; SW480 rereplic: 1.0%[9.22 µM]; ELG1 repair inh: 18.4µM*; MCF10A rereplic: inconclusive; VP16 counter: inconclusive; ELG1 FLuc counter: inconclusive; ELG1-Luc inh: 15.8µM*; ELG1-Luc MMS: 25µM*; ELG1 5FU viab: inconclusive; ELG1 MMS viab: inconclusive; ELG1 unstim viab: inconclusive; FLuc enzyme: 1.2%

What do the screens show for `Cc1c(C(=O)Nc2nccs2)oc2ccc(Br)cc12`?
SW480 rereplic: 10.4%; ELG1 repair inh: inconclusive; MCF10A rereplic: inconclusive; ELG1 unstim viab: -8.4%

What do the screens show for `O=C(NN=C1CCCCCC1)c1cccs1`?
RORgamma inh: -11.9%; SW480 rereplic: -2.5%; ELG1 repair inh: inconclusive; MCF10A rereplic: -0.2%; VP16 counter: -3.3%

Results for O=C(Nc1ccc(N2CCN(C(=O)c3ccco3)CC2)c(Cl)c1)c1cccs1 ?
RORgamma inh: -33.7%[0.365 µM]; SW480 rereplic: 3.3%; ELG1 repair inh: 4.11µM*; MCF10A rereplic: inconclusive; ELG1-Luc inh: 3.97µM*; ELG1-Luc MMS: 12.5µM*; ELG1 5FU viab: inconclusive; ELG1 MMS viab: 28.1µM*; ELG1 unstim viab: 25µM*

Results for Cc1cc(C(=O)CSc2nc(N)cc(=O)[nH]2)c(C)n1-c1ccc(OC(F)F)cc1 ?
RORgamma inh: -38.3%; SW480 rereplic: -2.7%; ELG1 repair inh: inconclusive; MCF10A rereplic: 6.3%; VP16 counter: 10µM*; ELG1-Luc inh: -6.1%; ELG1-Luc MMS: 1.58µM*; ELG1 5FU viab: -15.7%; ELG1 MMS viab: 1.58µM*; ELG1 unstim viab: inconclusive

Results for c1cc2c(cc1C1CCCCC1)c1c3n2CCCNC3CCC1 (configuration not stated) ?
RORgamma inh: inconclusive; SW480 rereplic: 17.6%[9.22 µM]; ELG1 repair inh: 0.8%; MCF10A rereplic: inconclusive; VP16 counter: -99.1%

Results for CCCCCCOC(=O)C1(O)CC2OC1(C)n1c3ccccc3c3c4c(c5c6ccccc6n2c5c31)C(=O)NC4 (configuration not stated) ?
RORgamma inh: -5.8%[1.91 µM]; VP16 counter: 4.5%[1.91 µM]

How did COc1cc(C2CC(=O)Oc3cc(C)c(Cl)c(C)c32)cc(OC)c1OC (configuration not stated) do in these assays?
SW480 rereplic: -30.8%; ELG1 repair inh: 15.4%; MCF10A rereplic: inconclusive

What do the screens show for `O=C1CCC[C@@H]2Cc3nc4cc5c(cc4cc3[C@@H]3CCN1[C@H]23)OCO5`?
SW480 rereplic: -18.6%; MCF10A rereplic: -3.0%; ELG1 unstim viab: inconclusive

Results for O=C(NC1CCCc2ccccc21)c1ccccc1 (configuration not stated) ?
RORgamma inh: 23.2%; SW480 rereplic: 11.7%; ELG1 repair inh: -3.3%; MCF10A rereplic: 0.6%; VP16 counter: 0.3%

How did CCc1cccc(NC(=O)Cn2cc(C=O)c3ccccc32)c1 do in these assays?
RORgamma inh: inconclusive; SW480 rereplic: 0.6%; ELG1 repair inh: 3.66µM*; MCF10A rereplic: 3.0%; VP16 counter: 2.2%; ELG1-Luc inh: inconclusive; ELG1-Luc MMS: 2.5µM*; ELG1 5FU viab: 0.9%; ELG1 MMS viab: 2.81µM*; ELG1 unstim viab: -17.9%

What do the screens show for `CCOc1cc(NC(=S)NCc2ccco2)c(OCC)cc1NC(=O)CC(C)C`?
RORgamma inh: inconclusive; SW480 rereplic: 0.7%; ELG1 repair inh: 15.9%; MCF10A rereplic: -2.6%; VP16 counter: -16.1%

How did Cc1cc(NC(=O)CSc2nc(CCC3CCCC3)nc3ccccc23)no1 do in these assays?
RORgamma inh: 7.7%; SW480 rereplic: 2.7%; ELG1 repair inh: inconclusive; MCF10A rereplic: -184.1%[0.0737 µM]; VP16 counter: -9.4%[0.365 µM]

Results for Cc1ccc(OCC(=O)N/N=C2\CC(=O)CC(C)(C)C2)c(Br)c1 ?
RORgamma inh: -1.5%; SW480 rereplic: -3.9%; ELG1 repair inh: 0.5%; MCF10A rereplic: -0.6%; VP16 counter: -9.8%

What do the screens show for `COc1ccc(/C=C2\Oc3cc(OCC(N)=O)ccc3C2=O)cc1OC`?
RORgamma inh: -43.9%; SW480 rereplic: -12.8%; ELG1 repair inh: -3.7%; MCF10A rereplic: 0.9%; VP16 counter: inconclusive

How did COc1ccc(Cn2c(O)c(C=Nc3ccccc3C(=O)O)c3ccccc3c2=O)cc1 do in these assays?
RORgamma inh: inconclusive; SW480 rereplic: -6.7%; ELG1 repair inh: 4.11µM*; MCF10A rereplic: inconclusive; VP16 counter: -3.8%; ELG1-Luc inh: 3.53µM*; ELG1-Luc MMS: 2.5µM*; ELG1 5FU viab: -14.3%; ELG1 MMS viab: 2.81µM*; ELG1 unstim viab: inconclusive
